Some test systems named below: NCI-H23 lung; NCI-H226 lung; NCI-H322M lung; HOP-62 NSCLC; NCI-H460 lung; HOP-92 NSCLC; NCI-H522 lung; A549/ATCC NSCLC; 786-0 renal; DU-145 prostate; K-562 leukemia; MALME-3M melanoma; MDA-MB-231 breast; RXF 393 renal; SF-268 CNS; SF-295 CNS; SF-539 CNS; UACC-257 melanoma; COLO 205 colon; M14 melanoma.
Assay in all cases: NCI-60 one-dose screen, 48 h (100 = growth as untreated, 0 = no growth, -100 = all killed)
Holding throughout (conditions): 10 µM unless noted

Each structure is given as a SMILES string. This is part of a sample that, as a whole, favours compounds with a hit. Of some 83,000 tested, about 20% had one in any assay.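 Growth was measured after 48 h exposure to one concentration of compound in 96-well plates. Values under 10 count as active.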 Values without a mark were called inactive. Calls of active or inactive are those of the source.

Regarding `CC1(C)CCC(S(=O)(=O)c2ccc3c(c2)/C(=N\O)c2cc(S(=O)(=O)N4CCN(c5ccc(F)cc5O)CC4)ccc2-3)CC1`, the growth is -76.8% (active) in the test on NCI-H23 lung; -57% (active) in the test on NCI-H226 lung; -46.9% (active) in the test on NCI-H322M lung; -88.1% (active) in the test with HOP-62 NSCLC; -78% (active) in the test with NCI-H460 lung; -50.4% (active) in the test on HOP-92 NSCLC. Further, the growth in the test on NCI-H522 lung is -82.6% (active); with A549/ATCC NSCLC, -92.9% (active); with 786-0 renal it was -89.9% (active); with DU-145 prostate, -46% (active); in the test on K-562 leukemia, -78.4% (active); with MALME-3M melanoma, -70.5% (active). Moreover, the growth is -63.7% (active) in the test on MDA-MB-231 breast; -90% (active) in the test with RXF 393 renal; -54.4% (active) in the test with SF-268 CNS; -57.1% (active) in the test with SF-295 CNS; -88.2% (active) with SF-539 CNS; -80.6% (active) in the test with UACC-257 melanoma.
For `CC(=O)c1c(Nc2ccc(F)c(F)c2F)[nH]c2c(F)cc(F)cc2c1=O`, the growth was -3.83% (active) in the test on NCI-H23 lung; -15.6% (active) in the test on NCI-H226 lung; 4.47% (active) with NCI-H322M lung; -21.5% (active) with HOP-62 NSCLC; 2.98% (active) in the test with NCI-H460 lung; -18.8% (active) in the test with HOP-92 NSCLC. The growth is -11.1% (active) in the test with NCI-H522 lung; 4.48% (active) in the test with A549/ATCC NSCLC; 12.1% in the test with 786-0 renal; -65% (active) in the test on COLO 205 colon; 18.1% in the test on DU-145 prostate; 7.47% (active) in the test on K-562 leukemia. The growth was -22.6% (active) in the test with MALME-3M melanoma; -1.7% (active) in the test with MDA-MB-231 breast; -4.56% (active) in the test with RXF 393 renal; 17.9% with SF-268 CNS; -35.3% (active) in the test with SF-295 CNS; 1.53% (active) with SF-539 CNS. Besides, the results for the growth in the test on UACC-257 melanoma and in the test with M14 melanoma were -18.4% (active) and 2.68% (active), respectively.
With `CN1C(=O)N(C)C2C1NC(=S)N2/N=C/C=C/c1ccccc1[N+](=O)[O-]` (stereo not given), the growth with NCI-H23 lung was 38.2%; in the test on NCI-H226 lung, 28.4%; in the test with NCI-H322M lung it was 49.3%; with HOP-62 NSCLC it was 26.2%; with NCI-H460 lung, 12.6%; in the test with HOP-92 NSCLC it was 33.9%. In addition, the growth with NCI-H522 lung was 9.84% (active); in the test with A549/ATCC NSCLC, 31.3%; with 786-0 renal it was 26.6%; in the test with DU-145 prostate, 18.7%; with K-562 leukemia it was 14.7%; with MALME-3M melanoma, 54.4%. In addition, the growth is 56.1% in the test on MDA-MB-231 breast; 13.1% in the test with RXF 393 renal; 41.3% in the test on SF-268 CNS; 9.8% (active) with SF-295 CNS; 2.83% (active) in the test with SF-539 CNS; 44.1% in the test with UACC-257 melanoma. In addition, the growth in the test on M14 melanoma was 6.06% (active).
For the molecule `Clc1nccc2c(-c3csc(-c4c[nH]c5ccccc45)n3)c[nH]c12`, the growth in the test on NCI-H23 lung is 68.8%; with NCI-H226 lung, 39.5%; in the test with NCI-H322M lung, 80.8%; in the test on HOP-62 NSCLC, 101%; in the test on NCI-H460 lung, 11.9%; in the test with HOP-92 NSCLC, 24.3%. The growth in the test on NCI-H522 lung was 18.5%; with A549/ATCC NSCLC it was 29.1%; in the test with 786-0 renal it was 27.7%; in the test with COLO 205 colon, 33.3%; in the test with DU-145 prostate, 31.6%; in the test with K-562 leukemia it was 10.3%. Further, the growth in the test on MALME-3M melanoma is 79.8%; in the test on MDA-MB-231 breast, 24.8%; in the test on RXF 393 renal, 12.4%; with SF-268 CNS, 73.4%; in the test on SF-295 CNS, 26.7%; in the test on SF-539 CNS it was 41.9%. Further, the results for the growth in the test on UACC-257 melanoma and with M14 melanoma were -29.2% (active) and -26.6% (active), respectively.
For the molecule `COc1ccc(/C=C/C(=O)c2ccc(Nc3nc(Nc4ccc(F)cc4)nc(Nc4ccc(Cl)cc4)n3)cc2)cc1`, the growth with NCI-H23 lung is 93.3%; in the test on NCI-H226 lung, 122%; in the test with NCI-H322M lung, 152%; in the test on HOP-62 NSCLC, 112%; in the test on NCI-H460 lung it was 94.2%; with HOP-92 NSCLC, 44.7%. Further, the growth in the test on NCI-H522 lung was 61.9%; in the test on A549/ATCC NSCLC, 90.5%; with 786-0 renal it was 92.6%; in the test on COLO 205 colon, 96%; in the test on DU-145 prostate, 104%; with K-562 leukemia, 85.4%. Further, the growth is 164% in the test with MALME-3M melanoma; 95.3% with MDA-MB-231 breast; 1.27% (active) in the test with RXF 393 renal; 100% in the test on SF-268 CNS; 81.8% in the test with SF-295 CNS; 109% with SF-539 CNS. Further, the growth in the test on UACC-257 melanoma is 107%; in the test with M14 melanoma, 95.2%.
Consider `CN(CCC#N)c1ccc(/C=C2\NC(=O)NC2=O)cc1`, for which the growth with NCI-H23 lung is 89.5%; in the test with NCI-H226 lung, 96.7%; in the test on NCI-H322M lung, 103%; in the test with HOP-62 NSCLC it was 99.3%; in the test on NCI-H460 lung it was 98.4%; with HOP-92 NSCLC, 79.2%. Also, the growth in the test on NCI-H522 lung was 38.7%; in the test with A549/ATCC NSCLC, 111%; in the test with 786-0 renal it was 88%; in the test on DU-145 prostate, 124%; with K-562 leukemia, 107%; in the test on MALME-3M melanoma, 113%. Further, the growth is 101% in the test on MDA-MB-231 breast; 113% in the test with RXF 393 renal; 117% with SF-268 CNS; 112% in the test on SF-295 CNS; 91.3% with SF-539 CNS; 93.4% in the test with UACC-257 melanoma.
`CC(C)CCSc1nc(Nc2ccccc2)c(C#N)c(-c2ccccc2)n1`: the growth was 50.1% in the test with NCI-H23 lung; 90.3% with NCI-H226 lung; 34.3% in the test with NCI-H322M lung; 19.7% in the test on HOP-62 NSCLC; 14.6% in the test with NCI-H460 lung; 21.8% in the test with HOP-92 NSCLC. Moreover, the growth in the test on NCI-H522 lung was 69.8%; in the test on A549/ATCC NSCLC, 14.8%; with 786-0 renal, 8.79% (active); with COLO 205 colon, 46%; in the test with DU-145 prostate, 61.9%; with K-562 leukemia it was 48.6%. In addition, the growth in the test with MALME-3M melanoma was 37.4%; with MDA-MB-231 breast, 8.82% (active); with RXF 393 renal it was 23.1%; in the test with SF-268 CNS, 60%; in the test with SF-295 CNS, 32%; with SF-539 CNS it was 18.4%. The values for the growth in the test with UACC-257 melanoma and in the test with M14 melanoma were 88.2% and 71.4%, respectively.
With `COc1ccc(-c2cn(-c3ccc(Cl)cc3)c(SCC(=O)c3ccc([N+](=O)[O-])cc3)n2)cc1`, the growth was 86.9% in the test with NCI-H23 lung; 91.3% with NCI-H226 lung; 81.1% with NCI-H322M lung; 50.4% with HOP-62 NSCLC; 91.5% in the test on NCI-H460 lung; 28% in the test with HOP-92 NSCLC. For the same molecule, the growth with NCI-H522 lung was 70.7%; in the test with A549/ATCC NSCLC, 101%; in the test with 786-0 renal, 52.9%; in the test with COLO 205 colon, 110%; in the test with DU-145 prostate, 102%; with K-562 leukemia, 102%. In addition, the growth was 87.9% in the test on MALME-3M melanoma; 80% with MDA-MB-231 breast; 54.1% in the test on RXF 393 renal; 73.1% in the test on SF-268 CNS; 75.3% in the test with SF-295 CNS; 82.5% in the test with SF-539 CNS. The results for the growth in the test with UACC-257 melanoma and with M14 melanoma were 99.6% and 92.4%, respectively.

(Values after PubChem BioAssay (NCI).)
